Test results as given in PubChem BioAssay AID588727 (Southern Research Specialized Biocontainment Screening …, 2011).
In all, about 350,000 compounds went through this assay and about 450 (0.13%) were called active. The rule behind the calls is not given here. Not all results are given here. Potency and affinity values are given separately.

Experiment: inhibitors of VEEV TC-83 cytopathic effect, confirmation, Vero cells (AID 588727)
Settings: VEEV TC-83 cytopathic effect inhibition, at 20 µM
[1] = stronger effect = higher value unless noted
[2] = measured here: 10K pilot screen inhibition, stronger effect = higher value

In the case of `CN(CC(=O)Nc1ccc(F)cc1)C(=O)COC(=O)/C=C/c1ccccc1[N+](=O)[O-]`, the inhibition [1] is reported as 5.33% (inactive).

For `COc1ccc(/C=N/Nc2nonc2N)cc1`, the inhibition [1] was 0.29% (inactive).

With `COc1ccc(C2c3c(ncn(CCCO)c3=N)Oc3ccc4ccccc4c32)cc1OC` (configuration not stated) the inhibition [1] was 4.99% (inactive).

With `COc1ccc(C2c3c(ncn(CCN4CCOCC4)c3=N)Oc3ccc4ccccc4c32)cc1OC` (configuration not stated) the inhibition [1] was 1.27% (inactive).

For `Cc1ccc2sc(NNC(=O)C3=COCCO3)nc2c1C`, the inhibition [1] was 2.26% (inactive).

For `CN(C)/C=C/C(=O)c1ccccc1OCc1cnc(Cl)s1`, the inhibition [1] was “inactive”.

For `CC(C)(C)OC(=O)N1CCN(C(=O)c2[nH]cnc2C(=O)N[C@@H](Cc2ccccc2)C(=O)OCc2ccccc2)CC1`, the inhibition [1] was 2.09% (inactive).

In the case of `CC(C)(C)OC(=O)[C@H](Cc1ccccc1)NC(=O)c1nc[nH]c1C(=O)N1CCN(c2ccccc2)CC1`, the inhibition [1] is reported as 5.56% (inactive).

In the case of `O=C(CSc1ncn[nH]1)N/N=C/c1ccc(Br)cc1`, the inhibition [1] is reported as 0.58% (inactive).

In the case of `Cc1ccccc1NC(=O)COC(=O)C1C2CC3OC(=O)C1C3C2` (configuration not stated), the inhibition [1] is reported as 0.18% (inactive).

For `Cc1nc2c(c(=O)n1CCC1=CCCCC1)c1nc3ccccc3nc1n2/N=C/c1ccccc1`, the inhibition [1] was “inactive”.

In the case of `Cc1onc(-c2ccccc2)c1-c1nnc(CN2CCN(S(=O)(=O)c3ccccc3F)CC2)o1`, the inhibition [1] is reported as 7.39% (inactive).

With `COc1ccc(C(=O)NC(=O)Nc2ncccc2C)cc1` the inhibition [1] was 3.84% (inactive).

For `Cc1ccc(C(=O)NCC(=O)Nc2ncccc2C)s1`, the inhibition [1] was “inactive”.

For `CCCCc1nc2sc3c(c2c(=O)n1NC(=O)c1ccco1)CC(C)(C)OC3`, the inhibition [1] was 0.57% (inactive).

For `OCCNC(=S)NCc1ccccc1`, the inhibition [1] was 0.77% (inactive).

For `O=C(NCC(=O)N(c1cccc(F)c1)C(C(=O)NC1CCCC1)c1cccnc1)c1cccs1` (configuration not stated), the inhibition [1] was “inactive”.

In the case of `O=C(C1CCCCC1)N(Cc1nc2sc3c(c2c(=O)[nH]1)CCCC3)Cc1cccs1`, the inhibition [1] is reported as 2.95% (inactive).

In the case of `Cc1sc2nc(CN(C(=O)c3cccs3)C3CCCC3)[nH]c(=O)c2c1C`, the inhibition [1] is reported as 5.66% (inactive).

In the case of `S=c1[nH]nc(-c2ccccn2)n1/N=C/c1ccc(-c2ccccc2Cl)o1`, the inhibition [1] is reported as 24.7% (inactive).

With `Clc1ccccc1-c1ccc(/C=N/n2cnnc2)o1` the inhibition [1] was 1.39% (inactive).

In the case of `Cc1n[nH]c(=S)n1/N=C/c1ccc(-c2ccccc2[N+](=O)[O-])o1`, the inhibition [1] is reported as 2.62% (inactive).

For `S=c1[nH]nc(-c2cccc(Cl)c2)n1/N=C/c1ccc(-c2ccccc2Br)o1`, the inhibition [1] was 23.7% (inactive).

For `Cc1nnc(C)n1/N=C/c1ccc(-c2ccccc2Cl)o1`, the inhibition [1] was “inactive”.

For `Cc1ccc(-c2ccc(/C=N\n3cnnc3)o2)c(Br)c1`, the inhibition [1] was 1.33% (inactive).

With `COc1ccc(CNC(=O)CNC(C)c2ccc(F)cc2)cc1` (configuration not stated) the inhibition [1] was “inactive”.

In the case of `O=C(Cn1nc(Cc2cccnc2)c2ccccc2c1=O)NCc1ccc(F)cc1`, the inhibition [1] is reported as 0% [measured here: 10K pilot screen inhibition, stronger effect = higher value] and the outcome [1] is reported as “inactive”.

In the case of `Cc1ccc(NC(=O)CSc2ncn[nH]2)cc1S(=O)(=O)N1CCOCC1`, the inhibition [1] is reported as 0.49% (inactive).

With `O=C(CNS(=O)(=O)c1ccccc1)OCc1cccc([N+](=O)[O-])c1` the inhibition [1] was 6.33% (inactive).

With `CN1CCN(c2nc3c(c(=O)[nH]c(=O)n3C)n2CCOc2ccccc2)CC1` the inhibition [1] was 1.82% (inactive).

For `COC(=O)C(NC(=O)CCC(=O)N[C@@H](C(=O)OC)c1ccccc1)c1ccccc1` (some centres not stated), the inhibition [1] was 0.43% (inactive).

For `O=C(Nc1ccccc1Cl)OC1CCCCC1`, the inhibition [1] was 0.52% (inactive).

With `Cc1c(C(=O)N(C)Cc2ccc(OC(F)F)cc2)oc2ccccc12` the inhibition [1] was “inactive”.

With `Cn1c(=O)c2c(nc(N/N=C/c3c(O)n(C4CCCCC4)c(=S)[nH]c3=O)n2C)n(C)c1=O` the inhibition [1] was 0.22% (inactive).

With `C/C(=N\NC(=O)c1ccncc1)c1c(O)n(Cc2ccccc2)c(=O)[nH]c1=O` the inhibition [1] was 2.16% (inactive).

In the case of `CNc1ccc(Br)cc(C(=O)/C=C/c2cccc(OC)c2OC)c1=O`, the inhibition [1] is reported as 13.1% (inactive).

With `CNc1ccc(Br)cc(C(=O)/C=C/c2ccc(OC)cc2OC)c1=O` the inhibition (stronger effect = higher value) was 1.14% (inactive) and the inhibition [2] was 6.96%.

With `CNc1ccc(Br)cc(C(=O)/C=C/c2ccc(OC)cc2)c1=O` the inhibition [1] was 7.55% (inactive).

For `CNc1ccc(Br)cc(C(=O)/C=C/c2ccc3c(c2)OCO3)c1=O`, the inhibition (stronger effect = higher value) was 7.74% (inactive) and the inhibition [2] was 6.21%.

For `CNc1nc(C)c(C#N)c(-c2ccccc2)c1C(C)=O`, the inhibition [1] was 0.76% (inactive).

In the case of `CC[C@]12c3[nH]c4ccccc4c3CCN1C(=O)C(CC(=O)NCCC1=CCCCC1)C[C@@H]2C(=O)N1CCN(C(=O)c2ccco2)CC1` (some centres not stated), the inhibition [1] is reported as “inactive”.

For `CC(C)c1c(C(=O)N/N=C/c2ccc(OCc3ccccc3)cc2)nnn1-c1nonc1N`, the inhibition [1] was 2.29% (inactive).

In the case of `FC(F)(F)c1cccc(Cc2noc(CN(Cc3ccccn3)CC3CCCO3)n2)c1` (configuration not stated), the inhibition [1] is reported as 6.18% (inactive).

In the case of `CCc1ccccc1NC(=O)C1=CN2CCS(=O)(=O)N=C2C=C1`, the inhibition [1] is reported as 4.92% (inactive).

For `COC(=O)c1ccc(CSc2ccccc2NC(=S)Nc2cccc(SC)c2)o1`, the inhibition [1] was 5.66% (inactive).

With `COC(=O)[C@@H](Cc1ccccc1)NC(=O)CC[C@H]1O[C@@H](n2cc(C)c(=O)[nH]c2=O)C[C@@H]1O` the inhibition [1] was “inactive”.

With `Cc1sc2nc(SCC(=O)c3cccs3)n(Cc3ccco3)c(=O)c2c1C` the inhibition [1] was 0.85% (inactive).

With `C=CCn1c(SCC(=O)c2cccs2)nc2sc(C)cc2c1=O` the inhibition [1] was 5.28% (inactive).

For `CCOCCCNC(=O)c1cn(C)c(=O)c2cc(OC)c(OC)cc12`, the inhibition [1] was 2.15% (inactive).

In the case of `c1ccc(C(c2c[nH]c3ccccc23)c2c[nH]c3ccccc23)nc1`, the inhibition [1] is reported as 6.07% (inactive).

With `CCOC(=O)c1c(-c2cccc(C)c2)csc1NC(=O)C1CC=CCC1C(=O)O` (configuration not stated) the inhibition [1] was 1.95% (inactive).

With `COC(=O)c1c(-c2ccccc2)noc1C` the inhibition [1] was “inactive”.

In the case of `CCOCc1nnc(NC(=O)c2c(-c3ccccc3)noc2C)s1`, the inhibition [1] is reported as 2.18% (inactive).

In the case of `CCC(CC)c1nnc(NC(=O)c2c(-c3ccccc3)noc2C)s1`, the inhibition [1] is reported as “inactive”.

For `CCOC(=O)c1c(-c2ccc(F)cc2)csc1NC(=O)c1c(-c2ccccc2)noc1C`, the inhibition [1] was 9.91% (inactive).

For `COC(=O)c1sccc1NC(=O)c1c(-c2ccccc2)noc1C`, the inhibition [1] was 0.71% (inactive).

In the case of `Cn1c(=O)c2c(nc(OCc3cccnc3)n2Cc2c(F)cccc2Cl)n(C)c1=O`, the inhibition [1] is reported as “inactive”.

In the case of `Cc1ccc(NC(=O)C2CC(=O)N(c3ccc4c(c3)OCCO4)C2)nc1` (configuration not stated), the inhibition [1] is reported as 0.81% (inactive).

With `COc1ccc(NC(=O)c2cc(S(=O)(=O)Nc3ccc(OC)cc3)cs2)cc1` the inhibition [1] was 1.17% (inactive).

For `O=C1CCc2cc(S(=O)(=O)N3CCC(C(=O)NC4CCCCCCC4)CC3)ccc2N1`, the inhibition [1] was 0.11% (inactive).

In the case of `CC1CCCCN1C(=O)CSc1nc(N)cc(=O)[nH]1` (configuration not stated), the inhibition [1] is reported as 0.79% (inactive).

With `COC(=O)Cc1ccc(NC(=S)NCCSc2ccc(C)cc2)cc1` the inhibition [1] was 0.04% (inactive).

In the case of `CCOC(=O)c1cnc(N2CCOCC2)[nH]c1=O`, the inhibition [1] is reported as “inactive”.

With `O=c1ccc(Cl)cn1Cc1ccccc1F` the inhibition [1] was 0.68% (inactive).

In the case of `CCCNC(=O)CSc1nnc(NC(=O)C2CC(=O)N(c3ccccc3OC)C2)s1` (configuration not stated), the inhibition [1] is reported as 0.13% (inactive).

With `CN(C)CCCNc1nc(N)c([N+](=O)[O-])c(NC2CCCCC2)n1` the inhibition [1] was 1.04% (inactive).

With `Nc1nc(NCCO)nc(NC2CCCCC2)c1[N+](=O)[O-]` the inhibition [1] was 3.17% (inactive).

For `OCC1CCCCN1C(=S)NCc1ccco1` (configuration not stated), the inhibition [1] was 2.33% (inactive).

For `O=C(NNC(=O)c1ccc2ccccc2c1)c1cccc(F)c1`, the inhibition [1] was 0.5% (inactive).

In the case of `COc1ccccc1NS(=O)(=O)c1ccc(C(=O)N2CCN(c3ccccn3)CC2)cc1`, the inhibition [1] is reported as 12.1% (inactive).

In the case of `COc1cc2cc(CN(CCO)S(=O)(=O)c3ccccc3)c(=O)[nH]c2cc1OC`, the inhibition [1] is reported as 2.19% (inactive).

In the case of `CCOC(=O)C(CC)n1cnc2sc3c(c2c1=O)CCC3` (configuration not stated), the inhibition [1] is reported as 2.46% (inactive).

For `CCc1ccc(/C=C/C(=O)c2cc(Br)ccc(=O)c2O)cc1`, the inhibition [1] was 2.12% (inactive).

For `COc1ccc(/C=C/C(=O)c2cc(Cl)cc(Cl)c2O)c(OC)c1`, the inhibition [1] was 0.43% (inactive).

With `CCNc1ccc(Br)cc(C(=O)/C=C/c2ccccc2Cl)c1=O` the inhibition [1] was 2.29% (inactive).

In the case of `CN(C)/C=C/C(=O)/C=C/c1ccc(Cl)cc1Cl`, the inhibition [1] is reported as “inactive”.

With `CC(=O)Nc1ccc(S(=O)(=O)Nc2ccc3c(c2)OCO3)cc1` the inhibition [1] was “inactive”.

With `Cc1ccc(-c2cc(C(=O)NCCCn3ccnc3)c3ccccc3n2)s1` the inhibition [1] was 10.3% (inactive).

With `CC(OC(=O)Cn1cnc2ccccc2c1=O)C(=O)N(C)c1ccccc1` (configuration not stated) the inhibition [1] was 1.86% (inactive).

With `Cc1cc(SCC(=O)c2cc3ccccc3o2)nc2ccccc12` the inhibition [1] was “inactive”.

For `COc1ccc(NC(=O)CSc2nc3ccccc3c(=O)n2CCC(=O)N2CCCCC2)cc1`, the inhibition [1] was 10.7% (inactive).

For `CCN(C(=O)c1cccc(Br)c1)c1ccccc1`, the inhibition [1] was 1.28% (inactive).

For `CCC(=O)Nc1nonc1-c1nc2ccccc2n1CC(C)C`, the inhibition [1] was 0.38% (inactive).

With `CCn1c(-c2nonc2NC(=O)c2ccccc2)nc2ccccc21` the inhibition [1] was “inactive”.

In the case of `N#CCCn1c(-c2nonc2NC(=O)c2ccccc2Cl)nc2ccccc21`, the inhibition [1] is reported as “inactive”.

In the case of `CC(=O)Nc1nonc1-c1nc2ccccc2n1CCC(C)C`, the inhibition [1] is reported as 2.19% (inactive).

In the case of `CCOc1ccccc1Nc1ccnc2cc(Cl)ccc12`, the inhibition [1] is reported as 0.76% (inactive).

In the case of `C=C1CCN([C@@H](Cc2ccccc2)C(=O)NC2CCN(Cc3ccccc3)CC2)S(=O)(=O)c2ccccc21`, the inhibition [1] is reported as “inactive”.

With `CCCN1C2CCCC1CC(NC(=O)c1ccc(Br)cc1)C2` (configuration not stated) the inhibition [1] was 0.23% (inactive).

With `CCN(CC)S(=O)(=O)c1ccc(Cl)c(C(=O)OCC(=O)c2c(N)n(C)c(=O)n(C)c2=O)c1` the inhibition [1] was 2.96% (inactive).

For `COCCCNC(=O)c1cc(C(=O)Cc2ccccc2)c[nH]1`, the inhibition [1] was 0.38% (inactive).

With `O=C(CCn1c(=S)oc2ccccc21)Nc1cccc(O)c1` the inhibition [1] was 1.38% (inactive).

In the case of `COc1ccc(C2c3[nH]c4ccccc4c3CCN2C(=O)c2ccc(=O)n(C)n2)c(F)c1` (configuration not stated), the inhibition [1] is reported as 1.1% (inactive).

In the case of `COc1ccc(C2c3[nH]c4ccccc4c3CCN2C(=O)c2cn3ccccc3n2)c(F)c1` (configuration not stated), the inhibition [1] is reported as 8.94% (inactive).
